From PubChem
This is a sample that favours compounds with a hit; in the whole collection about 12% have one here.
JMJD2A Tudor inh: inhibitors of human JMJD2A Tudor domain | 390,000 compounds, 4.4% hits | AID 504339 | AlphaScreen JMJD2A-Tudor / H3K4me3 peptide binding | Potency, µM (titrated, usually from 114 µM), for the others: at the top dose activity change, negative = inhibition, hits mostly inhibitors | O75164; also: % is scaled to controls: 0 for no effect and ±100 for the full control effect; nearly all actives have a fitted effect of over 50% in size
G9a inh: blocks human histone lysine methyltransferase G9a; Q96KQ7; G9a H3K9 monomethylation, AlphaScreen, 2 h; Potency, µM (series often up to 102 µM), for inactives: at the highest dose activity, negative = inhibition, hits mostly inhibitors; 350,000 compounds, 8.8% hits; AID 504332; also: % is scaled to controls: 0 for no effect and ±100 for the full control effect; nearly all actives have a fitted effect of over 75% in size
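Step 1: enzyme (final 20 nM) with compound, 15 min RT. Step 2: substrate peptide 500 nM and SAM 20 uM, 2 h RT. Step 3: anti-H3K9me1 antibody and AlphaScreen beads, 10 min, then plate read.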
Sfp PPTase inh: inhibitors of Bacillus subtilis Sfp phosphopantetheinyl transferase. Biochemical Sfp PPTase activity, qHTS. Potency, µM, for inactives: largest response in the series, negative = inhibition, actives largely listed as inhibitors. 310,000 compounds, 3.5% hits. AID 1490;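 also: the enzyme is Sfp with the accession as filed and its product quenches rhodamine fluorescence; 0% = enzyme reaction without inhibitor and -100% = no enzyme wells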
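Buffer: 50 mM Hepes-Na pH 7.6, 10 mM MgCl2, 0.01% Nonidet P-40, 0.01% BSA. Enzyme 15 nM, pre-exposed to compound 15 min; substrates then added and fluorescence change tracked over 30 min.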
BAZ2B inh: inhibitors of human BAZ2B bromodomain; 360,000 compounds, 4.4% hits; AlphaScreen BAZ2B-H3K14Ac peptide displacement; Potency, µM (top dose mostly 114 µM), inactives show top-dose activity change, negative = inhibition, most hits filed as inhibitors; Q9UIF8; AID 504333; also: % is scaled to controls: 0 for no effect and ±100 for the full control effect; nearly all actives have a fitted effect of over 60% in size
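Compounds, titrated to a top concentration of 110 uM, were incubated 30 min at room temperature with preformed BAZ2B/acetyl-K14 H3 peptide complex (50 nM each). Proximity signal was measured by AlphaScreen after 20 min with beads.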
HP1b chromo inh: HP1-beta chromodomain-methylated histone interaction inhibition; Potency, µM (titrated, usually from 114 µM), without a hit: top-dose activity change, negative = inhibition, actives largely listed as inhibitors; AlphaScreen HP1-beta / biotin-H3K9me3 peptide binding; 390,000 compounds, 0.56% hits; P83916; AID 540317; also: nearly all actives have a fitted effect of over 70% in size
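AlphaScreen: HP1-beta (50 nM) preformed 30 min with biotin-H3(1-18)K9me3 peptide (50 nM) in PBS pH 7.4, 0.01% Tween-20. Compound added for 30 min at RT, then streptavidin donor/nickel chelate acceptor beads (10 ug/mL) for 30 min.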
L3MBTL1 inh: inhibitors of human L3MBTL1; AID 485360; 230,000 compounds, 0.66% hits; AlphaScreen L3MBTL1–H3K9me1 peptide binding; Q9Y468; Potency, µM (highest dose often 57.1 µM), without a hit: at the highest dose activity, negative = inhibition, most hits filed as inhibitors; also: % is scaled to controls: 0 for no effect and ±100 for the full control effect; nearly all actives have a fitted effect of over 60% in size
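Read-out is AlphaScreen signal from streptavidin donor and nickel chelate acceptor beads (10 ug/mL final each) bridging L3MBTL1 (50 nM) and biotinylated K9-monomethylated H3(1-15) peptide (75 nM), after 30 min compound exposure at room temperature.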
* hit, by the source's call; [ ] = remark or other dose. Calls follow the shape of the dose curve; as a rule, active = well fitted curve in the direction sought with a large enough effect; inconclusive = small, poorly fitted or top-dose-only effect, or another doubt; inactive = no such curve, though single readings can be large; an effect the other way counts as inactive or inconclusive. Potency is read from the fitted curve at half-maximal effect.

For COc1ccc(NC(=O)CN2CCC(C)CC2)cc1 the results were JMJD2A Tudor inh -6%, G9a inh -6%[59 µM], Sfp PPTase inh 19%, BAZ2B inh -2%, HP1b chromo inh 22% and L3MBTL1 inh 24%[11.4 µM].
For CN1CC(=O)N(CC(=O)Nc2cccc(C#N)c2)c2ccccc2C1=O the results were JMJD2A Tudor inh -11%, G9a inh 8%[59 µM], BAZ2B inh 1% and HP1b chromo inh 1%.
CN(C)S(=O)(=O)c1ccc(C(=O)NCCN2C(=O)S/C(=C\c3cccnc3)C2=O)cc1 was read as JMJD2A Tudor inh 4%, G9a inh -23%[59 µM], Sfp PPTase inh 40µM*, BAZ2B inh -23%, HP1b chromo inh 48% and L3MBTL1 inh inconclusive.
Screening Cc1c(NC(=O)c2c(NC(=O)CNC3CC3)sc3c2CCCC3)c(=O)n(-c2ccccc2)n1C returned JMJD2A Tudor inh 56µM*, G9a inh inconclusive, Sfp PPTase inh 3%, BAZ2B inh inconclusive, HP1b chromo inh 0% and L3MBTL1 inh 0%.
CCOc1ccc(C(=O)c2ccc(O)c(O)c2O)cc1 was read as Sfp PPTase inh 50µM*.
For O=C1Nc2ccccc2N2CCCC12 (stereo not given) the results were G9a inh 20µM*, Sfp PPTase inh -11%, BAZ2B inh -23% and L3MBTL1 inh -21%.
For O=c1cc(O)c2ccc(O)cc2o1 the results were JMJD2A Tudor inh -7%, G9a inh 18%[59 µM], Sfp PPTase inh -9%, BAZ2B inh -6%, HP1b chromo inh 21% and L3MBTL1 inh 9%.
`O=C(O)CN(CC(=O)O)Cc1cc2c(-c3ccccc3C(=O)O)c3cc(CN(CC(=O)O)CC(=O)O)c(=O)cc-3oc2cc1O` gave G9a inh inconclusive and Sfp PPTase inh 56µM*.
For O=C1/C(=C/c2ccc([N+](=O)[O-])cc2)CCc2ccccc21 the results were G9a inh inconclusive, Sfp PPTase inh 15% and BAZ2B inh 32µM*.
`Cc1ccc(-c2nc3c4ccccc4n(Cc4cccc(Cl)c4)c(=O)n3n2)cc1` gave JMJD2A Tudor inh -19%, G9a inh 4%[59 µM], BAZ2B inh -2% and HP1b chromo inh -5%.
O=C(NCCO)c1c(O)c2cccc3c2n(c1=O)CC3 was read as JMJD2A Tudor inh 56µM*, G9a inh inconclusive, Sfp PPTase inh -7%, BAZ2B inh -35% and HP1b chromo inh 17%.
For COCCn1c(=S)[nH]c2sc3c(c2c1=O)CCCC3 the results were JMJD2A Tudor inh -14%, G9a inh 7.9µM*, Sfp PPTase inh -27%, BAZ2B inh 0% and HP1b chromo inh 31%.
`CSCC[C@H](NC(=O)[C@H](Cc1ccccc1)NC[C@@H](NC[C@@H](N)CS)C(C)C)C(=O)O` gave G9a inh 20µM* and Sfp PPTase inh -24%.
Screening Cc1cc(C(=O)NN)c(C)o1 returned JMJD2A Tudor inh -11%, G9a inh -7%, Sfp PPTase inh 10%, BAZ2B inh -22% and HP1b chromo inh 35%.
Cc1cccc(NC(=O)COC(=O)CCc2c[nH]c3ccccc23)c1C was read as JMJD2A Tudor inh -22%, G9a inh 0%[12.7 µM], BAZ2B inh -37%, HP1b chromo inh 7% and L3MBTL1 inh -6%.
